Measured values taken from PubChem BioAssay (EPA / NIEHS).
Calls of active or inactive are those of the source. How the source made its calls: active means hit-call score of the fitted dose curve at least 0.9, where 1 is the maximum; inactive means score below 0.9.

Legend:
[1] = CEETOX_H295R_PROG: CeeTox H295R High-throughput Steroidogenesis Assay for Progesterone (PROG) (AID 2283442); conditions: actives raise or lower the signal;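 on AC50: human H295R adrenal cells primed with 10 µM forskolin before dosing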
Method in brief: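 Progesterone secreted by human H295R cells was measured by LC-MS/MS following 48 h chemical exposure at 0.1% DMSO, preceded by 48 h forskolin (10 uM) stimulation. Same-well MTT viability; cytotoxic concentrations diluted 10- or 100-fold and retested.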

[2] = read-out: Tumor necrosis factor receptor superfamily member 6 (Homo sapiens) (UniProt P25445); assay: LTEA_HepaRG_FAS: Life Technologies and Expression Analysis (LTEA) Assay for Fas cell surface death receptor (FAS) using HepaRG (AID 2283447); conditions: mRNA level, 48 h; actives raise or lower the signal
Method in brief: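 Differentiated HepaRG cells in serum-free induction medium were exposed 48 h to 8 half-log concentrations up to 100 uM in 0.5% DMSO, in duplicate. FAS mRNA was measured by qRT-PCR normalised to ACTB, GAPDH and POLR2A; bidirectional fit versus DMSO.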

[3] = read-out: Fatty acid synthase (Homo sapiens) (UniProt P49327); assay: LTEA_HepaRG_FASN: Life Technologies and Expression Analysis (LTEA) Assay for Fatty Acid Synthase (FASN) using HepaRG (AID 2283448); conditions: mRNA level, 48 h; actives raise or lower the signal
Method in brief: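 Differentiated human HepaRG cells were exposed for 48 h in serum-free induction medium to eight half-log concentrations up to 100 uM in 0.5% DMSO, in duplicate. FASN mRNA was quantified by TaqMan qRT-PCR, normalized to ACTB/GAPDH/POLR2A, and fitted bidirectionally against DMSO.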

[4] = read-out: Cyclin D2 (CCND2), CCND2 (gene 894); assay: LTEA_HepaRG_CCND2: Life Technologies and Expression Analysis (LTEA) Assay for Cyclin D2 (CCND2) using HepaRG (AID 2283449); conditions: mRNA level, 48 h; actives raise or lower the signal;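 further: CCND2 transcript measured by TaqMan qRT-PCR and normalised to three housekeeping genes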
Method in brief: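 Chemicals in 0.5% DMSO, eight half-log concentrations from 100 uM top, were applied in duplicate for 48 h to human HepaRG cells in serum-free induction medium. CCND2 mRNA by TaqMan qRT-PCR, normalised to ACTB/GAPDH/POLR2A; bidirectional fit versus DMSO.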

[5] = read-out: Cyclin Dependent Kinase Inhibitor 1A (CDKN1A), CDKN1A (gene 1026); assay: LTEA_HepaRG_CDKN1A: Life Technologies and Expression Analysis (LTEA) Assay for Cyclin Dependent Kinase Inhibitor 1A (CDKN1A) using HepaRG (AID 2283450); conditions: mRNA level, 48 h; actives raise or lower the signal
Method in brief: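 Expression quantified by Fluidigm qRT-PCR with ACTB, GAPDH and POLR2A normalization, fitted bidirectionally against 0.5% DMSO. Cells: HepaRG, plated 48 h then treated 48 h in serum-free induction medium, top concentration 100 uM with half-log dilutions.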

[6] = read-out: Cyclin D1 (CCND1), CCND1 (gene 595); assay: LTEA_HepaRG_CCND1: Life Technologies and Expression Analysis (LTEA) Assay for Cyclin D1 (CCND1) using HepaRG (AID 2283451); conditions: mRNA level, 48 h; actives raise or lower the signal
Method in brief: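 Expression of CCND1 was quantified by qRT-PCR on Fluidigm arrays using ACTB, GAPDH and POLR2A as reference genes. HepaRG cultures, plated 48 h beforehand, were dosed for 48 h at up to 100 uM (half-log, 8 points) in 0.5% DMSO.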

[7] = read-out: catalase (CAT), CAT (gene 847); assay: LTEA_HepaRG_CAT: Life Technologies and Expression Analysis (LTEA) Assay for catalase (CAT) using HepaRG (AID 2283452); conditions: mRNA level, 48 h; actives raise or lower the signal;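 on AC50: TaqMan qRT-PCR signal normalized to ACTB GAPDH and POLR2A housekeeping genes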
Method in brief: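 HepaRG cells in serum-free induction medium, 0.5% DMSO vehicle, exposed 48 h in duplicate over 8 half-log concentrations from 100 uM. CAT mRNA measured by qRT-PCR, normalized to ACTB, GAPDH, POLR2A; bidirectional fit versus DMSO.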

[8] = read-out: flavin-containing dimethylaniline monooxygenases 3 (FMO3), FMO3 (gene 2328); assay: LTEA_HepaRG_FMO3: Life Technologies and Expression Analysis (LTEA) Assay for flavin-containing dimethylaniline monooxygenases 3 (FMO3) using HepaRG (AID 2283453); conditions: mRNA level, 48 h; actives raise or lower the signal
Method in brief: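 HepaRG, 48 h exposure, 8-pt half-log series from 100 uM, 0.5% DMSO vehicle, duplicates; FMO3 transcript by Fluidigm TaqMan qRT-PCR, housekeeping-normalized; gain/loss fit vs DMSO.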

[9] = read-out: Cytochrome P450 (CYP1A1), CYP1A1 (gene 1543); assay: LTEA_HepaRG_CYP1A1: Life Technologies and Expression Analysis (LTEA) Assay for Cytochrome P450 (CYP1A1) using HepaRG (AID 2283454); conditions: mRNA level, 48 h; actives raise or lower the signal
Method in brief: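 CYP1A1 transcript levels measured by Fluidigm qRT-PCR against three housekeeping genes, 48 h after chemical dosing of human HepaRG cells (highest concentration 100 uM, half-log steps, 0.5% DMSO vehicle). Gain or loss of signal fitted relative to DMSO.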

[10] = read-out: CFLAR gene, CFLAR (gene 8837); assay: LTEA_HepaRG_CFLAR: Life Technologies and Expression Analysis (LTEA) Assay for CFLAR gene using HepaRG (AID 2283455); conditions: mRNA level, 48 h; actives raise or lower the signal
Method in brief: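 Differentiated HepaRG cells in serum-free induction medium were exposed 48 h in duplicate to eight half-log concentrations up to 100 uM in 0.5% DMSO; mRNA measured by TaqMan qRT-PCR, normalized to ACTB, GAPDH, POLR2A; bidirectional fitting versus DMSO.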

[11] = read-out: Forkhead box O1 (FOXO1), FOXO1 (gene 2308); assay: LTEA_HepaRG_FOXO1: Life Technologies and Expression Analysis (LTEA) Assay for Forkhead box O1 (FOXO1) using HepaRG (AID 2283456); conditions: mRNA level, 48 h; actives raise or lower the signal
Method in brief: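 Differentiated HepaRG cells, in serum-free induction medium with 0.5% DMSO, exposed 48 h in duplicate to 8-point half-log series from 100 uM. FOXO1 mRNA measured by TaqMan qRT-PCR, normalized to ACTB, GAPDH, POLR2A; bidirectional fit versus DMSO.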

[12] = read-out: Forkhead box O3 (FOXO3), FOXO3 (gene 2309); assay: LTEA_HepaRG_FOXO3: Life Technologies and Expression Analysis (LTEA) Assay for Forkhead box O3 (FOXO3) using HepaRG (AID 2283459); conditions: mRNA level, 48 h; actives raise or lower the signal
Method in brief: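 Differentiated human HepaRG cells, 48 h post-plating, exposed in duplicate for 48 h in serum-free induction medium; 8-point half-log series from 100 uM in 0.5% DMSO. FOXO3 mRNA by TaqMan qRT-PCR, normalized to ACTB/GAPDH/POLR2A; bidirectional fit versus DMSO.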

[13] = read-out: growth arrest and DNA damage 45 (GADD45B), GADD45B (gene 4616); assay: LTEA_HepaRG_GADD45B: Life Technologies and Expression Analysis (LTEA) Assay for growth arrest and DNA damage 45 (GADD45B) using HepaRG (AID 2283461); conditions: mRNA level, 48 h; actives raise or lower the signal
Method in brief: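 Transcript level quantified by Fluidigm TaqMan qRT-PCR with three housekeeping genes for normalization, analyzed for up- or down-regulation against 0.5% DMSO. HepaRG cultures dosed 48 h at eight half-log concentrations up to 100 uM, duplicates.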

[14] = read-out: ABC Transporter (ABCC3), ABCC3 (gene 8714); assay: LTEA_HepaRG_ABCC3: Life Technologies and Expression Analysis (LTEA) Assay for ABC Transporter (ABCC3) using HepaRG (AID 2283462); conditions: mRNA level, 48 h; actives raise or lower the signal
Method in brief: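 Transcript level by TaqMan qRT-PCR, normalised to three housekeeping genes, fitted in both directions relative to vehicle. Chemicals tested in duplicate at eight half-log concentrations up to 100 uM for 48 h on HepaRG cells (0.5% DMSO).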

[15] = read-out: ABC Transporter (ABCB11), ABCB11 (gene 8647); assay: LTEA_HepaRG_ABCB11: Life Technologies and Expression Analysis (LTEA) Assay for ABC Transporter (ABCB11) using HepaRG (AID 2283463); conditions: mRNA level, 48 h; actives raise or lower the signal
Method in brief: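 Differentiated human HepaRG cells in serum-free induction medium, dosed in duplicate for 48 h. Eight-point half-log series from 100 uM in 0.5% DMSO; ABCB11 mRNA by qRT-PCR, normalized to ACTB, GAPDH, POLR2A, fitted bidirectionally versus DMSO.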

[16] = read-out: ABC Transporter (ABCC2), ABCC2 (gene 1244); assay: LTEA_HepaRG_ABCC2: Life Technologies and Expression Analysis (LTEA) Assay for ABC Transporter (ABCC2) using HepaRG (AID 2283464); conditions: mRNA level, 48 h; actives raise or lower the signal
Method in brief: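 Endpoint is ABCC2 transcript level from qRT-PCR, normalized to three housekeeping genes and fitted bidirectionally relative to DMSO. Human HepaRG cells received test chemical for 48 h at up to 100 uM (8 points, half-log steps, 0.5% DMSO), duplicate wells.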

[17] = read-out: Broad substrate specificity ATP-binding cassette transporter ABCG2 (Homo sapiens) (UniProt Q9UNQ0); assay: LTEA_HepaRG_ABCG2: Life Technologies and Expression Analysis (LTEA) Assay for ABC Transporter (ABCG2) using HepaRG (AID 2283465); conditions: mRNA level, 48 h; actives raise or lower the signal
Method in brief: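 Differentiated HepaRG cells were exposed for 48 h in serum-free induction medium to 8 half-log concentrations, top 100 uM, in 0.5% DMSO. ABCG2 mRNA was measured by qRT-PCR, normalized to ACTB, GAPDH and POLR2A, with bidirectional fitting versus DMSO.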

[18] = read-out: ABC Transporter (ABCB1), ABCB1 (gene 5243); assay: LTEA_HepaRG_ABCB1: Life Technologies and Expression Analysis (LTEA) Assay for ABC Transporter (ABCB1) using HepaRG (AID 2283460); conditions: mRNA level, 48 h; actives raise or lower the signal
Method in brief: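 HepaRG cells exposed in duplicate for 48 h in serum-free induction medium to eight half-log concentrations up to 100 uM in 0.5% DMSO. ABCB1 mRNA quantified by qRT-PCR, normalised to ACTB, GAPDH and POLR2A; fitted bidirectionally versus DMSO.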

[19] = read-out: growth arrest and DNA damage 45 (GADD45A), GADD45A (gene 1647); assay: LTEA_HepaRG_GADD45A: Life Technologies and Expression Analysis (LTEA) Assay for growth arrest and DNA damage 45 (GADD45A) using HepaRG (AID 2283458); conditions: mRNA level, 48 h; actives raise or lower the signal
Method in brief: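 Differentiated HepaRG cells were exposed in duplicate for 48 h in serum-free induction medium to 8-point half-log concentrations up to 100 uM in 0.5% DMSO. GADD45A mRNA was measured by TaqMan qRT-PCR, normalized to ACTB, GAPDH and POLR2A, with bidirectional fitting versus DMSO.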

Measured: AC50

Sequence of Broad substrate specificity ATP-binding cassette transporter ABCG2 (Homo sapiens) (Q9UNQ0 whole entry, looked up): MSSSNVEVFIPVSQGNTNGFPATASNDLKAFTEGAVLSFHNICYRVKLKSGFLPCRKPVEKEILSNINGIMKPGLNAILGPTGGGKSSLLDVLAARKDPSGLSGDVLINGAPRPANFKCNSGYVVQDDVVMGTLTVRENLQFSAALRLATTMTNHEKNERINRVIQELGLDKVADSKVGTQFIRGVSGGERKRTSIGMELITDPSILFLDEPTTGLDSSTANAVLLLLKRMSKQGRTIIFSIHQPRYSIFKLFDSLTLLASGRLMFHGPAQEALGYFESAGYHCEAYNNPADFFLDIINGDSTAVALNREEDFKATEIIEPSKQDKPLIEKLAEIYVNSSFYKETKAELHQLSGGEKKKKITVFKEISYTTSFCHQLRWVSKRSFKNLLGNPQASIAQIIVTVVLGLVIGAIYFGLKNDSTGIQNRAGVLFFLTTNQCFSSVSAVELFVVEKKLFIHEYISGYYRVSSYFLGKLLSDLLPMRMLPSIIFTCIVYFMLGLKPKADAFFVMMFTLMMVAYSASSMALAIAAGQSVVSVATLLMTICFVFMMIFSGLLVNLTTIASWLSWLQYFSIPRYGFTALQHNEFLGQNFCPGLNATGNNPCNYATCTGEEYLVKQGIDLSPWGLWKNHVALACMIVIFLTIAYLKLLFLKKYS
Sequence of Fatty acid synthase (Homo sapiens) (P49327 whole entry, looked up): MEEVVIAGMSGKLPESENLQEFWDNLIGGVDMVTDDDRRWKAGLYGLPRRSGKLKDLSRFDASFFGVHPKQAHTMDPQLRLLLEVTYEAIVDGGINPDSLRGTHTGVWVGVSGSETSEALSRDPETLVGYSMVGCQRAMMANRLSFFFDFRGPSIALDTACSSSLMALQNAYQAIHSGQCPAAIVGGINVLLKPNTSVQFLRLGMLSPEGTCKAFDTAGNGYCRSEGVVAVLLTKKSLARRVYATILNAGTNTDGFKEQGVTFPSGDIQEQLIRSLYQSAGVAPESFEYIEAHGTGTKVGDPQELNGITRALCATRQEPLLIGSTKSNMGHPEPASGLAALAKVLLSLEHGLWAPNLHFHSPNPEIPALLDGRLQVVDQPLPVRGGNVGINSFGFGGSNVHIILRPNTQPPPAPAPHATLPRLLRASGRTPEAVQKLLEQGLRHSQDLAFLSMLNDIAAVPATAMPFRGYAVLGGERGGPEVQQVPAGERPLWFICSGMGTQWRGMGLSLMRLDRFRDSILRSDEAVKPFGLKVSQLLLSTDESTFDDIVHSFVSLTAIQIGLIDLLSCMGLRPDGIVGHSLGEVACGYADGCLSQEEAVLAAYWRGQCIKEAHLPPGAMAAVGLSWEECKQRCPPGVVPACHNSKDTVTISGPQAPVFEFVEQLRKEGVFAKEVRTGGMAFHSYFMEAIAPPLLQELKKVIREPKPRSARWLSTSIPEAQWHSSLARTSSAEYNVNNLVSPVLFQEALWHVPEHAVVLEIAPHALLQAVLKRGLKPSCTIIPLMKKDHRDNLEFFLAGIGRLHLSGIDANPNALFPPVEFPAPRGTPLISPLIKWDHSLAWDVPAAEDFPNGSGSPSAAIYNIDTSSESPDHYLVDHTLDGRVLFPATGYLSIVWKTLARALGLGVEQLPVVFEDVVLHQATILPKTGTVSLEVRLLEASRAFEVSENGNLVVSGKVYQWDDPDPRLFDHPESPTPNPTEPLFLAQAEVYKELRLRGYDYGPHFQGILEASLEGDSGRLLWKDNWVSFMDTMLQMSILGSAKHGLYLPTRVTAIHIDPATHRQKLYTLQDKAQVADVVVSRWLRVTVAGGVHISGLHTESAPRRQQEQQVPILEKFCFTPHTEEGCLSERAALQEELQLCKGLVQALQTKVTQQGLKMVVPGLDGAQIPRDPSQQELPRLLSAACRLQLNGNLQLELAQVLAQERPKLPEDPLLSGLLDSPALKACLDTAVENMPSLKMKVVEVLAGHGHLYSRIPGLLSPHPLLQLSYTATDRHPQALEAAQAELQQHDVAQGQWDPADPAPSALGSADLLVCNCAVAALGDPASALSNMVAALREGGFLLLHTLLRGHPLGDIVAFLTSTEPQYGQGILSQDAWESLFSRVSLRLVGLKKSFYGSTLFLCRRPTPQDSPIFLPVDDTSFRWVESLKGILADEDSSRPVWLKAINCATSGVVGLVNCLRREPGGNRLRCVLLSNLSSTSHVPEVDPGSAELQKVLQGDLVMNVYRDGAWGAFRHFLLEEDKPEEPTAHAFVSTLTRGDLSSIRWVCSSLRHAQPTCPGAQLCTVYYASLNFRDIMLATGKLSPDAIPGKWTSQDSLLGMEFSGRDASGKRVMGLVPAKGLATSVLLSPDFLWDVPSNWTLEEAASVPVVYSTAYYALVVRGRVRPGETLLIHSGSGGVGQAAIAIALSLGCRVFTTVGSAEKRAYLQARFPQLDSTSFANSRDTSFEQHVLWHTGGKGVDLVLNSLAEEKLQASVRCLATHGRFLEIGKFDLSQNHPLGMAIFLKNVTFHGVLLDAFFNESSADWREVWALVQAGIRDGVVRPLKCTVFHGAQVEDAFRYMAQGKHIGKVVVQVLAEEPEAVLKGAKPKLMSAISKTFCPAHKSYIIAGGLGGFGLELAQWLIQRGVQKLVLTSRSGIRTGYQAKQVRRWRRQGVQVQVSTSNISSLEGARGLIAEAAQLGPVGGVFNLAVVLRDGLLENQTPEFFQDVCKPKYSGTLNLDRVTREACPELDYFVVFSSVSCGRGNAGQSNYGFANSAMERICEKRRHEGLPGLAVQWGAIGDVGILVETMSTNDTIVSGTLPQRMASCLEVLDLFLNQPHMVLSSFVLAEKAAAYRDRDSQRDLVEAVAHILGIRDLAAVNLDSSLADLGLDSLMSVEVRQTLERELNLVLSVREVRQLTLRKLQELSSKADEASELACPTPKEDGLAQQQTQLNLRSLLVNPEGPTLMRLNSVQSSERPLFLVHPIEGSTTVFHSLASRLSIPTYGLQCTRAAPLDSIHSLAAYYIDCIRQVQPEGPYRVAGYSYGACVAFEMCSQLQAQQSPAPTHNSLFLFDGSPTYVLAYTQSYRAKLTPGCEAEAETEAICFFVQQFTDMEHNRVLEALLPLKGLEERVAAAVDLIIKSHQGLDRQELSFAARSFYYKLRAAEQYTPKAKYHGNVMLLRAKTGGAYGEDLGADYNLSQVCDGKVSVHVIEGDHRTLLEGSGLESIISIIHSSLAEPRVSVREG

O=[N+]([O-])c1ccc(Oc2ccc(Cl)cc2Cl)cc1
active: [3] 50 µM | [8] 50 µM | [9] 22.8 µM | [15] 11.5 µM | [17] 14.5 µM
inactive: [1] | [2] | [4] | [5] | [6] | [7] | [10] | [11] | [12] | [13] | [14] | [16]

Cc1ccc(N=C=O)cc1N=C=O
active: [3] 15.9 µM | [5] 72.2 µM | [7] 19.7 µM | [8] 31.2 µM | [9] 40.4 µM | [15] 20.2 µM
inactive: [1] | [2] | [4] | [6] | [10] | [11] | [12] | [18] | [13] | [14] | [16] | [17]

O=C(Oc1ccc(Br)cc1)N1CCN2CCC1CC2
active: [1] 1.3 µM | [3] 75.9 µM | [9] 65.1 µM
inactive: [2] | [4] | [5] | [6] | [7] | [8] | [10] | [11] | [19] | [12] | [18] | [13] | [14] | [16] | [17]
